Source: PubChem
STK33 kin inh – inhibitors of human STK33 kinase; Q9BYT3; ADP-Glo luminescence, MBP substrate; inhibition, % at 12.5 µM; 27,000 tested, 0.44% active; AID 2322; in the data active = inhibition above about 20%
Target sequence (Q9BYT3 whole entry, looked up): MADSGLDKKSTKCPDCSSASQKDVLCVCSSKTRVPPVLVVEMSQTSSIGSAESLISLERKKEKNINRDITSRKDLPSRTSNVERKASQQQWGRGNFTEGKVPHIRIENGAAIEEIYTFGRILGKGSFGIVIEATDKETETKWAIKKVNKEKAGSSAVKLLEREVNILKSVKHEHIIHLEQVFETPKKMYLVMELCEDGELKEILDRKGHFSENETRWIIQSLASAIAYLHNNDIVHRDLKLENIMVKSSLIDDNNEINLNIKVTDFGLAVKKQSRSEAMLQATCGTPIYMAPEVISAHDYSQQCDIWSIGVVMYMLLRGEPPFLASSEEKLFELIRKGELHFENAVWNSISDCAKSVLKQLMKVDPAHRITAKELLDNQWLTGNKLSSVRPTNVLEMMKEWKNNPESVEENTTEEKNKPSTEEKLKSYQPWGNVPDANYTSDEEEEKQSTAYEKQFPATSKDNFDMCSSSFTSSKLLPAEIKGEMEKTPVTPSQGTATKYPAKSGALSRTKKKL
PD-1 reversal – activators reversing PD-1 mediated T-cell inhibition; AID 2316; primary human CD4 T cells, PD-L1 beads, CellTiter-Glo 96 h; activation, % (test concentration not listed); 29,000 tested, under 10 active; call rule not given here;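 note: 0% = median vehicle wells and 100% = positive control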
NOMO-1 viab – STK33 inhibitor candidate reducing NOMO-1 cell viability; inhibition, % (test concentration not listed); 37,000 tested, 7.5% active; NOMO-1 AML viability, CellTiter-Glo luminescence, 72 h; AID 2330; in the data active = inhibition above about 80%
* hit, by the source's call; x = no result shown. The sample as a whole holds a higher share of hits than the screen did.

SMILES | STK33 kin inh | PD-1 reversal | NOMO-1 viab
COC(=O)c1ccc(Cl)c(NC(=O)CSc2nc(C)cc(C(F)(F)F)n2)c1 | 1 | x | 41
CCN(CC)C(=S)C(=O)Nc1cc(C(F)(F)F)cc(C(F)(F)F)c1 | x | -2 | 109*
C[C@@H]1CN([C@@H](C)CO)C(=O)c2cccc(NC(=O)C3CCCCC3)c2O[C@@H]1CN(C)Cc1ccc(Cl)c(Cl)c1 | x | -4 | 96*
CCOc1ccc(Br)cc1C(=O)NCCc1c[nH]c2ccccc12 | 10 | x | 35
O=C(CSc1nnnn1-c1ccccc1)Nc1cccc(Br)c1 | 4 | x | -8
COc1ccc(NC(=O)Nc2cccc3c2O[C@H](CN(C)Cc2ccc(Oc4ccccc4)cc2)[C@H](C)CN([C@@H](C)CO)C3=O)cc1 | x | -4 | 113*
Cc1cc(C(=O)Nc2cccc3c2O[C@H](CN(C)Cc2ccc(Oc4ccccc4)cc2)[C@H](C)CN([C@@H](C)CO)C3=O)n(C)n1 | x | 1 | 2
N#Cc1cc2c(nc1SCCS(=O)(=O)c1nc3ccccc3s1)CCCC2 | 0 | -9 | 112*
Cc1cc(C(F)(F)F)c2c(n1)sc1c(=O)[nH]c(C)nc12 | x | -1 | -12
O=C(COc1ccc(Br)cc1)Nc1ccc(Cl)c(-c2nc3ncccc3o2)c1 | 6 | 0 | -32
Cc1cc(C)nc(S/C=C/C(=O)c2ccc(Cl)cc2)n1 | x | -1 | 121*
COCCCN1C(=O)[C@@]2(Cc3ccccc31)c1ccccc1C(=O)N(Cc1ccccc1C(F)(F)F)[C@H]2c1ccc(CO)cc1 | 3 | x | x
COc1cc(OC)c2c(=O)c(O)c(-c3ccc(OC)c(OC)c3)oc2c1 | 1 | x | 102*
COc1ccc(OC)c(S(=O)(=O)N(C)CC(=O)Nc2ccc(F)cc2)c1 | 3 | 2 | -3
COC(=O)c1ccc(C(=O)OC)c(NC(=O)CN2C(=O)c3cccc4cccc2c34)c1 | 2 | x | -15
C[C@@H]1CN([C@@H](C)CO)C(=O)c2cccc(NC(=O)CCCCCC(=O)Nc3ccccc3N)c2O[C@H]1CN(C)S(=O)(=O)c1ccc(Cl)cc1 | x | -3 | 95*
COc1ccc(NC(=O)Nc2ccc3c(c2)CC(=O)N([C@@H](C)CO)C[C@@H](C)[C@@H](CN(C)Cc2ccc(C(=O)Nc4ccccc4N)cc2)O3)cc1 | x | 1 | 86*
C[C@@H]1CN([C@H](C)CO)C(=O)c2cccc(NC(=O)c3ccc(-c4nccs4)cc3)c2O[C@H]1CN(C)Cc1ccccc1 | x | -7 | 73
COc1ccc(CN(C)C[C@@H]2Oc3ccc(NC(=O)Nc4ccc(F)cc4)cc3C(=O)N([C@@H](C)CO)C[C@@H]2C)cc1 | -2 | 3 | 26
CCOC(=O)/N=C(/c1ccc(Cl)cc1)c1cc2ccccc2cn1 | x | 0 | 63
O=C(O)CCN1C(=O)C2C3c4ccccc4C(c4ccccc43)C2C1=O (stereo unspecified) | x | -1 | 32
O=C(Oc1c(CN2CCOCC2)cc(Cl)c2cccnc12)c1ccc([N+](=O)[O-])cc1 | 3 | -15 | 139*
Cc1ccc(S(=O)(=O)Nc2ccc3c(c2)CC(=O)N([C@@H](C)CO)C[C@H](C)[C@H](CN(C)CC2CCCCC2)O3)cc1 | 2 | -1 | 102*
CCOC(=O)c1cnc2c(S(=O)(=O)C(C)C)csc2c1Sc1ccc(Cl)cc1 | x | -2 | 66
C[C@@H]1CCCCO[C@@H](CN(C)C(=O)Nc2cccc3ccccc23)[C@@H](C)CN([C@H](C)CO)C(=O)c2cc(NS(=O)(=O)c3ccccc3)ccc2O1 | 5 | -3 | 55
SMILES | STK33 kin inh | PD-1 reversal | NOMO-1 viab
CC(C)NC(=O)Nc1ccc2c(c1)C(=O)N([C@H](C)CO)C[C@@H](C)[C@H](CN(C)Cc1ccc(-c3ccccc3)cc1)O2 | x | -2 | 84*
COc1ccc2[nH]cc(CCNC(N)=O)c2c1 | -1 | x | x
C[C@H](CO)N1C[C@H](C)[C@@H](CN(C)Cc2ccc(C(=O)O)cc2)Oc2c(NC(=O)Nc3ccc(F)cc3)cccc2C1=O | 2 | x | 3
COc1ccccc1NC(=O)c1ccc(CSc2nnnn2-c2ccccc2)cc1 | 1 | x | -25
O=C(CNS(=O)(=O)c1cc(Cl)ccc1Cl)Nc1ccc(Br)cc1F | -2 | -1 | 19
C[C@@H]1CN([C@H](C)CO)C(=O)c2cccc(NC(=O)c3nc4ccccc4s3)c2O[C@H]1CN(C)S(=O)(=O)c1ccccc1 | x | x | 47
CSc1nc2cc(C)nn2c(-c2ccco2)c1C#N | x | 0 | 19
COc1cc(C(c2ccc(C)o2)c2ccc(C)o2)c(O)c([N+](=O)[O-])c1 | -3 | x | 25
Cc1cc(O)c2c(c1)C(=O)C13C(C2=O)C(=O)C2C(O)C1C1C(O)C3C(=O)C3C(=O)c4c(O)cc(C)cc4C(=O)C321 (stereo unspecified) | -1 | -1 | 110*
C[C@@H]1CN([C@@H](C)CO)C(=O)c2cc(NS(C)(=O)=O)ccc2O[C@H]1CN(C)Cc1ccc(C(=O)Nc2ccccc2N)cc1 | x | 1 | 27
C[C@@H]1CN([C@@H](C)CO)C(=O)c2cc(NC(=O)Nc3ccc(F)cc3)ccc2O[C@@H]1CN(C)Cc1ccc2c(c1)OCO2 | x | 1 | 19
CCCC1=C(C(=O)OCC)C(c2cc(Br)c(O)c(OC)c2)NC(=O)N1 (stereo unspecified) | x | 1 | 0
COc1ccc(-c2nnc(SCC(=O)c3ccc(Cl)cc3)n2-c2ccc(C)cc2)cc1OC | 8 | -5 | 62
O=C(Cc1ccccc1)NC1CCN(C(=O)C2CCC2)CC1 | -2 | 2 | 23
CC1=Nc2ccc(Br)cc2C(c2ccccc2)N1CC(=O)NN (stereo unspecified) | x | -1 | 19
O=c1cc(-c2ccc(O)cc2)oc2cc(O)c(C3OC(CO)C(O)C(O)C3O)c(O)c12 (stereo unspecified) | -7 | 4 | 64
COc1ccc(OCC(=O)Nc2cc(-c3nc4ccccc4o3)ccc2C)cc1 | 3 | -1 | 22
O=C(Cn1cc(C(=O)c2ccccc2F)c2ccccc21)Nc1ccccc1 | 3 | -1 | 89*
CC(C)NC(=O)Nc1cccc2c1O[C@@H](CN(C)Cc1ccc(Cl)c(Cl)c1)[C@H](C)CN([C@H](C)CO)C2=O | x | -2 | 63
Cc1csc2sc(COC(=O)Nc3ccccc3)c(C)c12 | x | 0 | 120*
Cc1ccc2nc(-c3ccc(NC(=O)CS(=O)(=O)Cc4ccccc4)cc3)sc2c1 | 4 | 2 | 10
C[C@H](CO)N1C[C@H](C)[C@@H](CN(C)Cc2ccccc2)Oc2c(NC(=O)NC3CCCCC3)cccc2C1=O | x | -3 | 84*
CSc1ccccc1NC(=O)CN(c1cc(C(F)(F)F)ccc1Cl)S(C)(=O)=O | -2 | 1 | -10
C=C[C@H]1C(O[C@@H]2O[C@H](CO)[C@@H](O)[C@H](O)[C@H]2O)OC=C2C(=O)N3CCc4c([nH]c5ccccc45)[C@H]3C[C@H]21 (stereo partly specified) | 6 | -1 | 15
C[C@H]1CN([C@@H](C)CO)C(=O)c2cccc(NC(=O)Nc3ccc(C(F)(F)F)cc3)c2O[C@@H]1CN(C)C(=O)Nc1ccc2c(c1)OCO2 | x | x | 96*
COC(=O)c1c(NC(=O)C2CC=CCC2C(=O)O)sc2c1CCC(c1ccccc1)C2 (stereo unspecified) | -3 | 0 | 11
